Among the data in PubChem BioAssay AID624111 (Johns Hopkins Ion Channel Center, 2012) are fluorescence ratio F(max-min)/F0 values, retold here.

Screen size: about 4,000 compounds; about 60 (2%) were called active.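 Rule for the calls: active = duplicate-averaged calcium fluorescence ratio at least three times the standard deviation of buffer wells, a nonspecific response in parental cells; inactive = the rest.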 The full list was thinned out, with actives kept by preference.

The assay can be described thus: nonspecific calcium signal in parental HEK293, confirmation, counter-screen for MrgX1 antagonist project, parental HEK293 cells, Fluo-4 calcium flux (AID 624111). The following applies: parental HEK293, Fluo-4 calcium fluorescence, FDSS; at 10 µM.
On to `CC(C)CC(=O)N/C(N)=N/c1nc2ccccc2s1`, for which the fluorescence ratio F(max-min)/F0 entry is “inactive”.

As for `CCc1ccc(N(CC(=O)Nc2sc3c(c2C(=O)OC)CCCC3)S(C)(=O)=O)cc1`, the fluorescence ratio F(max-min)/F0 entry is “inactive”.

For the molecule `O=C(Cc1nc2ccccc2[nH]c1=O)c1ccc(Cl)cc1`, the fluorescence ratio F(max-min)/F0 result was “inactive”.

Take `CCc1ccc2nc3sc(C(=O)Nc4nnc(CC)s4)c(N)c3cc2c1`: the fluorescence ratio F(max-min)/F0 is 0.589 (active).

`Cc1ccc2c(c1)c1ncnc(N3CCc4ccccc4C3)c1n2C`: the fluorescence ratio F(max-min)/F0 result was “inactive”.

Take `O=C(Nc1ccc(Cl)cc1)Nc1ccc(Oc2cccnc2)nc1`: the fluorescence ratio F(max-min)/F0 result is “inactive”.

With `CC(C)(C)Nc1c(-c2cccs2)nc2ccccn12`, the fluorescence ratio F(max-min)/F0 result was “inactive”.

`COc1ccc(S(=O)(=O)N2CCOCC2)c(C)c1C`: the fluorescence ratio F(max-min)/F0 result is “inactive”.

As to `CC(=O)Nc1ccc(OC(=O)COc2ccc(Br)cc2)cc1`, the fluorescence ratio F(max-min)/F0 result was “inactive”.

Consider `Cc1cc(C)n(CCNC(=O)CC2C(=O)NCCN2Cc2ccc(C)o2)n1` (stereo not drawn), for which the fluorescence ratio F(max-min)/F0 result was “inactive”.

As to `CN(c1cccc(NC(=O)Nc2ccc(Cl)cc2)c1)S(C)(=O)=O`, the fluorescence ratio F(max-min)/F0 entry was “inactive”.

Consider `Cc1nc(C)c(-c2csc(NCCc3ccccc3)n2)s1`, for which the fluorescence ratio F(max-min)/F0 entry was “inactive”.

For the molecule `O=C1C(Cc2ccc(O)cc2)NC(=S)N1Cc1ccccc1` (stereo not drawn), the fluorescence ratio F(max-min)/F0 result is “inactive”.

For `COc1cc(C)c(C)cc1S(=O)(=O)N1CCCc2ccccc21`, the fluorescence ratio F(max-min)/F0 result is “inactive”.

On to `COc1ccc(C(=O)Nc2c(N)nc(SCC(=O)N3CCC(C)CC3)[nH]c2=O)cc1OC`, for which the fluorescence ratio F(max-min)/F0 entry was “inactive”.

On to `Cc1c(C)c2c(OCC(=O)N[C@@H](C(=O)O)c3ccccc3)cc3c(c2oc1=O)CCC(C)(C)O3`, for which the fluorescence ratio F(max-min)/F0 entry is “inactive”.

Turning to `COc1ccc(Cc2nc(-c3ccccn3)no2)cc1OC`, the fluorescence ratio F(max-min)/F0 result was “inactive”.

Turning to `Cc1cccc(-n2c(Cc3cc(=O)[nH]c(=O)[nH]3)nnc2SC(C)C)c1`, the fluorescence ratio F(max-min)/F0 result is “inactive”.

On to `Cc1cc(Nc2cc(N3CCN(C)CC3)nc(Sc3ccc(NC(=O)C4CC4)cc3)n2)n[nH]1`, for which the fluorescence ratio F(max-min)/F0 result is “inactive”.

Take `Cc1nonc1C1CCCN1Cc1nc(-c2ccc(F)cc2F)oc1C` (stereo not drawn): the fluorescence ratio F(max-min)/F0 entry is “inactive”.

On to `C(=N\n1cnnc1)/c1cccnc1`, for which the fluorescence ratio F(max-min)/F0 entry was “inactive”.

For `CC(=O)N(C)c1ccc(NC(=O)C(F)(F)F)cc1`, the fluorescence ratio F(max-min)/F0 result is “inactive”.

As for `COc1ccc(Nc2nnc(C)c3ccccc23)cc1`, the fluorescence ratio F(max-min)/F0 result was “inactive”.

As to `CCN(CC)c1ccc2oc(=O)c(C)nc2c1`, the fluorescence ratio F(max-min)/F0 is 0.549 (active).

`C=CCNC(=O)c1csc(-c2ccccc2)n1`: the fluorescence ratio F(max-min)/F0 result is “inactive”.

Turning to `COc1ccc([N+](=O)[O-])cc1NC(=O)COC(=O)/C=C/c1ccco1`, the fluorescence ratio F(max-min)/F0 entry is “inactive”.

On to `COc1cc(CCC(=O)Nc2ccncc2Cl)cc(OC)c1OC`, for which the fluorescence ratio F(max-min)/F0 result was “inactive”.

Turning to `Cc1nn(-c2ccccc2)c2c1C(c1ccc(F)cc1)C(C#N)=C(N)O2` (stereo not drawn), the fluorescence ratio F(max-min)/F0 entry is “inactive”.

Regarding `COc1ccccc1Oc1nc(-c2cccnc2)nc2ccccc12`, the fluorescence ratio F(max-min)/F0 entry was “inactive”.

In the case of `CCC(C)c1ccccc1N1CC(C(=O)N2CCN(S(=O)(=O)c3ccc(F)cc3)CC2)CC1=O` (stereo not drawn), the fluorescence ratio F(max-min)/F0 result is “inactive”.

On to `N=C(N)SCc1cccc2ccccc12`, for which the fluorescence ratio F(max-min)/F0 entry is “inactive”.

In the case of `CCN(c1cccc(C)c1)S(=O)(=O)c1ccc(-c2coc(C)n2)cc1`, the fluorescence ratio F(max-min)/F0 entry was “inactive”.

With `CC(Oc1ccc(F)cc1)C(=O)Nc1ccccc1C(=O)NC1CC1` (stereo not drawn), the fluorescence ratio F(max-min)/F0 result is “inactive”.

Take `CCOC(=O)N1CCN(C(=O)COCc2cc(-c3ccc4c(c3)OCO4)on2)CC1`: the fluorescence ratio F(max-min)/F0 entry was “inactive”.

Take `CCc1cc2c(SCC(=O)Nc3ncc(Cl)c(C)c3Cl)ncnc2s1`: the fluorescence ratio F(max-min)/F0 entry was “inactive”.

Take `COc1ccc(C(=O)NC(=S)NNC(=O)CCc2ccccc2)cc1`: the fluorescence ratio F(max-min)/F0 entry is “inactive”.

On to `Clc1ccc(-c2nc3ccccn3c2CN2CCSCC2)cc1`, for which the fluorescence ratio F(max-min)/F0 result is “inactive”.

As to `CCN(CC)c1ccc(C2C3CCCCC3(O)CCN2CC(=O)Nc2ccccc2)cc1` (stereo not drawn), the fluorescence ratio F(max-min)/F0 entry was “inactive”.

As to `Nc1cc(OC(=O)c2ccccc2Br)nn1S(=O)(=O)c1ccccc1`, the fluorescence ratio F(max-min)/F0 entry was “inactive”.

On to `CCOC(=O)c1[nH]c2ccc(C)cc2c1N=C(C)N(C)C`, for which the fluorescence ratio F(max-min)/F0 result is “inactive”.

On to `OCCn1c(-c2ccccc2)csc1=Nc1ccccc1`, for which the fluorescence ratio F(max-min)/F0 result was “inactive”.

As to `O=C(Nc1ccccc1N1CCCCC1)c1ccc2nccnc2c1`, the fluorescence ratio F(max-min)/F0 entry was “inactive”.

On to `Cc1ccnc(-n2sc3ccccc3c2=O)n1`, for which the fluorescence ratio F(max-min)/F0 result was “inactive”.

For the molecule `COc1cccc(-c2cnc(OC(C)(C)C)nc2OC(C)(C)C)c1`, the fluorescence ratio F(max-min)/F0 result is “inactive”.

Consider `Cc1nn(-c2ccccc2)c(C)c1NC(=O)COc1ccc(Cl)cc1Cl`, for which the fluorescence ratio F(max-min)/F0 result is “inactive”.

As to `Cc1nc(N2CCN(c3ccccn3)CC2)c2c(C)c(C(=O)Nc3ccc(F)c(Cl)c3)sc2n1`, the fluorescence ratio F(max-min)/F0 entry is “inactive”.

For the molecule `c1ccc(-c2[nH]ncc2-c2nc3ccccc3[nH]2)cc1`, the fluorescence ratio F(max-min)/F0 entry is “inactive”.

Turning to `Cc1nc2ccccc2cc1OCc1ccc(F)cc1`, the fluorescence ratio F(max-min)/F0 result is “inactive”.

For `CC1CCN(S(=O)(=O)c2nnc(NC(=O)COc3ccccc3F)s2)CC1`, the fluorescence ratio F(max-min)/F0 result was “inactive”.

Take `COC(=O)Cc1cc(=O)n(-c2nc3ccccc3s2)[nH]1`: the fluorescence ratio F(max-min)/F0 entry was “inactive”.

As for `Cc1ccc2nc(-c3ccc(NC(=O)c4cccnc4)cc3)oc2c1`, the fluorescence ratio F(max-min)/F0 entry is “inactive”.

As to `Clc1ccc(C=NC23CN4CN(CN(C4)C2)C3)cc1`, the fluorescence ratio F(max-min)/F0 entry was “inactive”.

Take `O=C(O)CSC(NC(=O)c1cccnc1)(C(F)(F)F)C(F)(F)F`: the fluorescence ratio F(max-min)/F0 entry was “inactive”.

Take `CCOc1ccc(NC(=O)CCNC(=O)c2ccc(Br)cc2)cc1`: the fluorescence ratio F(max-min)/F0 result was “inactive”.

In the case of `Cc1[nH][nH]c(=O)c1C(c1ccc(-c2ccc(Cl)cc2)o1)c1c(C)[nH][nH]c1=O`, the fluorescence ratio F(max-min)/F0 result was “inactive”.

For the molecule `Cc1cc2oc3ccc(NCCC4CCCN4C)cc3c(=O)c2cc1C` (stereo not drawn), the fluorescence ratio F(max-min)/F0 entry is “inactive”.

Regarding `O=C(c1cccc(S(=O)(=O)Nc2ccccc2Cl)c1)N1CCN(C(=O)c2ccco2)CC1`, the fluorescence ratio F(max-min)/F0 result was “inactive”.

Regarding `O=C(c1ccc(OC2CCN(C(=O)c3cccnc3)CC2)cc1)N1CCCCCC1`, the fluorescence ratio F(max-min)/F0 result was “inactive”.

Consider `O=C(Nc1ccccc1Cl)N1CCN(c2ccc3nncn3n2)CC1`, for which the fluorescence ratio F(max-min)/F0 result was “inactive”.

With `Cc1ccc2nc(Nc3ccccc3)cc(C)c2c1`, the fluorescence ratio F(max-min)/F0 entry was “inactive”.

Turning to `Cc1ccc(NC2(C#N)C(=O)Nc3ccccc32)cc1` (stereo not drawn), the fluorescence ratio F(max-min)/F0 entry was “inactive”.

For `O=C(CN1CCN(c2ccc(Cl)cc2)CC1)N1CCCC1`, the fluorescence ratio F(max-min)/F0 result is “inactive”.

Turning to `CCOc1ccc2nc(/N=C/c3nc(-c4ccccc4)oc3O)sc2c1`, the fluorescence ratio F(max-min)/F0 was 0.438 (active).

Consider `O=C1C(=O)N(CC2COc3ccccc3O2)c2ccccc21` (stereo not drawn), for which the fluorescence ratio F(max-min)/F0 result is “inactive”.

With `O=C(Nc1nnc(-c2ccccc2)o1)c1cc(-c2cccs2)nc2ccccc12`, the fluorescence ratio F(max-min)/F0 entry is “inactive”.

Turning to `CC1(C)CC2CC(C)(CN2c2ncnc3ccc(Br)cc23)C1` (stereo not drawn), the fluorescence ratio F(max-min)/F0 result is “inactive”.

As for `COc1ccc(-c2cc(C(F)(F)F)nc(S(C)(=O)=O)n2)cc1OC`, the fluorescence ratio F(max-min)/F0 entry is “inactive”.

For `CCNC(=O)c1c(O)c2cccc3c2n(c1=O)CC3`, the fluorescence ratio F(max-min)/F0 result was “inactive”.

For the molecule `CCc1nnc(NC(=O)CSc2nc3c(c(=O)n2-c2ccccc2OC)SCC3)s1`, the fluorescence ratio F(max-min)/F0 result is “inactive”.

`O=C(Cn1c(-c2cncs2)nc2ccccc21)NC1CCCC1`: the fluorescence ratio F(max-min)/F0 entry was “inactive”.

Regarding `COC(=O)c1ccc(COC(=O)C2CCN(S(=O)(=O)c3c(Cl)cccc3Cl)CC2)o1`, the fluorescence ratio F(max-min)/F0 result is “inactive”.

In the case of `COc1ccc(C(=O)NC(=S)NC2CCCCC2)cc1`, the fluorescence ratio F(max-min)/F0 entry was “inactive”.

On to `Nc1ccc(Oc2ccc(Cl)cc2)cc1`, for which the fluorescence ratio F(max-min)/F0 entry is “inactive”.

As for `COC(=O)c1c(NC(=O)CN(c2ccc(C)c(C)c2)S(C)(=O)=O)sc2c1CCCC2`, the fluorescence ratio F(max-min)/F0 entry was “inactive”.

Regarding `COCCNC(=O)C1CCN(S(=O)(=O)c2ccc3c(c2)OCCO3)CC1`, the fluorescence ratio F(max-min)/F0 entry was “inactive”.

For the molecule `COc1cccc(CCNC(=O)COc2cccc3c2OC(C)(C)C3)c1`, the fluorescence ratio F(max-min)/F0 result was “inactive”.

Regarding `O=C1CCCc2c1nc(-c1cccc(Cl)c1)n2O`, the fluorescence ratio F(max-min)/F0 entry is “inactive”.

For `CCc1cc(=O)oc2cc(C)cc(OCC(=O)N3CCC[C@@H]3C(=O)O)c12`, the fluorescence ratio F(max-min)/F0 entry is “inactive”.

As for `Cc1ccnc(NC(=O)C(C)N2C(=O)c3ccccc3C2=O)c1` (stereo not drawn), the fluorescence ratio F(max-min)/F0 result was “inactive”.

On to `S=C(NCc1ccc(Cl)cc1)NC12CC3CC(CC(C3)C1)C2`, for which the fluorescence ratio F(max-min)/F0 entry is “inactive”.

In the case of `FC(F)(F)c1cc(-c2cccs2)nc(NCc2ccco2)n1`, the fluorescence ratio F(max-min)/F0 entry was “inactive”.

`CCN(CC)CC(=O)Nc1nn(-c2ccccc2)nc1C(N)=O`: the fluorescence ratio F(max-min)/F0 result was “inactive”.

As for `Cc1ccc(C(C(=O)NC2CCCCC2)N(C(=O)c2csnn2)C2CC2)o1` (stereo not drawn), the fluorescence ratio F(max-min)/F0 result is “inactive”.

For `O=C(COC(=O)c1ccc(NS(=O)(=O)c2cccs2)cc1O)Nc1ccc(F)cc1`, the fluorescence ratio F(max-min)/F0 entry is “inactive”.

As for `C=CCOc1cccc(C2C(C(=O)c3ccc(C)o3)=C(O)C(=O)N2c2nnc(C)s2)c1` (stereo not drawn), the fluorescence ratio F(max-min)/F0 result is “inactive”.

`Cc1c(C(=O)N2CCCc3ccccc32)sc2nc(-c3ccccc3)cn12`: the fluorescence ratio F(max-min)/F0 result is “inactive”.

With `COc1cc(C(F)(F)F)nc2c(Br)c(C(C)(C)C)nn12`, the fluorescence ratio F(max-min)/F0 entry is “inactive”.

As to `O=C(Oc1ccc(C(=S)N2CCOCC2)cc1)c1ccc(F)cc1`, the fluorescence ratio F(max-min)/F0 result was “inactive”.

On to `Cc1occc1C(=O)Nc1nnc(-c2ccncc2)s1`, for which the fluorescence ratio F(max-min)/F0 entry was “inactive”.

With `O=c1c2cc(Br)ccc2nc(-c2cccc(Cl)c2)n1O`, the fluorescence ratio F(max-min)/F0 entry is “inactive”.

As for `Cc1nn(C(=O)c2ccoc2C)c(N)c1-c1ccccc1`, the fluorescence ratio F(max-min)/F0 entry is “inactive”.

For the molecule `COc1ccc(OC)c(C(=O)c2ccc(Cl)cc2)c1`, the fluorescence ratio F(max-min)/F0 result was “inactive”.

For `Cc1cc2ncn(CCCCOc3ccccc3)c2cc1C`, the fluorescence ratio F(max-min)/F0 result is “inactive”.
